Laboratory results taken from PubChem BioAssay.
For some assays here: Results with a measured potency or affinity are listed apart. Calls of active or inactive are those of the source. The rule behind the calls is not given here.

These molecules were tested against Plasmodium falciparum protein kinase 6 (PK6, PF3D7_1337100) (UniProt Q8IDW1) (assay: PfPK6 kinase inhibitors, biochemical, TCAMS library (AID 1159586)). Details: recombinant PfPK6, Kinase-Glo ATP depletion luminescence.
Plasmodium falciparum protein kinase 6 (PK6, PF3D7_1337100), sequence (Q8IDW1 1-305): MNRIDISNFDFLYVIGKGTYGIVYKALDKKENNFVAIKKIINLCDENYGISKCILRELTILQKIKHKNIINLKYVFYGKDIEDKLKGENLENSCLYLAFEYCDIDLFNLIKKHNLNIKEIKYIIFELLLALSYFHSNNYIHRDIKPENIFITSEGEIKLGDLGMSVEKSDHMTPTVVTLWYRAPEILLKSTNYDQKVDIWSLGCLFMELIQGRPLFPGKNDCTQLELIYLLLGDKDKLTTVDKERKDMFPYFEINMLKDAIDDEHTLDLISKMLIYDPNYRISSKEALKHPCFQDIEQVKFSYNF

outcome, inactive:
CCN(CC)CCCNc1ncc2c(-c3ccc(NC(=O)Nc4cc(C(F)(F)F)ccc4F)cc3)nn(C)c2n1, CC(C)Cc1cn(-c2nc(C(=N)N)cs2)c2cc(Cl)ccc12, Oc1ccc2[nH]c(-c3cccs3)nc2c1CN1CCC(N2CCCC2)CC1, COc1ccc(N2CCN(c3nc(N)c4cc(OC)c(OC)cc4n3)CC2C)cc1 (stereo not given), Oc1c(Cl)cc(-c2ccccc2)cc1CNC1CCCCC1, O=C(Nc1ccc(F)cc1)N1CCCN(c2ccnc3cc(Cl)ccc23)CC1, Nc1cccc(CNCc2ccc(-c3cccc(-c4nc5ccccc5[nH]4)c3)cc2)c1, Cc1nc(Nc2ccc(F)cc2)nc(N2CCc3ccccc3C2C)c1CO (stereo not given), CNCCNC(=O)C1Cc2c([nH]c3c(C)cccc23)C(c2ccc(Cl)c(Cl)c2)N1 (stereo not given), CCCc1cc(NCc2ccncc2)nc(Nc2ccc(F)cc2)n1, CCCCCn1c(Sc2ccc(C#N)c([N+](=O)[O-])c2)nnc1-c1cc(OC)cc(OC)c1, COc1cc(OC)c(NC(=O)COc2ccc(C)cc2)cc1Cl, c1ccc(-c2cc(NCCCCCCCCNc3cc(-c4ccccc4)nc4ccccc34)c3ccccc3n2)cc1, Cn1nccc1C(=O)NCCNCc1ccc(-c2cccc(-c3nc4ccc(F)cc4[nH]3)c2)cc1, COc1cc(C=NNc2nc(Nc3ccccc3)nc(Nc3ccccc3)n2)ccc1OCc1ccccc1[N+](=O)[O-], O=C(/C=C/c1ccc(Cl)c(Cl)c1)NCCCCCN1CCC(c2cn[nH]c2-c2ccccc2)CC1, CCOc1cc(C)ccc1C1CCN(CCCCNC(=O)c2ccc(-c3ccc(Cl)cn3)cc2)CC1, NC(=O)c1cccc(C(=O)Nc2ccc(-c3cccc(-c4nc5ccc(C(F)(F)F)cc5[nH]4)c3)cc2)c1, COc1ccccc1CCNC(=O)c1cnc(N2CCN(c3ccncc3)CC2)c(Cl)c1, Cc1ccc(-n2c(Sc3ncnc4sccc34)nnc2N2CCCC2)cc1, Cc1cc(N2CCCCC2)nc2ccc(NC(=O)c3cncc(Br)c3)cc12, Cn1nc(-c2cccc(CNCCc3cccs3)c2)c2cnc(NC3CCCC3)nc21, COc1ccc2nccc([C@@H](O)CN3CCC(NCc4ccc5cccc(O)c5n4)CC3)c2c1, CCCNCc1ccc(-c2ccc(CN(CCOC)C(=O)c3nn(-c4ccccc4)nc3C)cc2)nc1, CC(CN(C)C)C(=O)Nc1cccc(-c2ccc(-c3nc4ccc(C(F)(F)F)cc4[nH]3)cc2)c1 (stereo not given), Cc1ccc(C)c(Sc2ccc(NC(=O)CN3CCN(C(=O)c4ccco4)CC3)cc2)c1, C=CC[C@H](NC(=O)c1ccc(NS(=O)(=O)c2ccc3nc(N)[nH]c(=O)c3c2)cc1)C(=O)OCCCC, O=C(Nc1cccc(CN2CCN(C(=O)c3cccc(Cl)c3)CC2)c1)c1ccco1, CC(=O)N[C@H](C(=O)Nc1ccc(-c2ccc(-c3nc4ccc(C(F)(F)F)cc4[nH]3)cc2)cc1)C(C)C, O=C(Cc1ccc(NC(=O)c2ccc(O)c(-c3ccc(Cl)c(Cl)c3)c2)cc1)NCCN1CCOCC1, O=C(NCCCCN1CCC(c2ccc3c(c2O)CCCC3)CC1)c1ccc(-c2ccc(Cl)cc2)cc1, O=C(Nc1ccc(-c2cccc(-c3nc4ccccc4[nH]3)c2)cc1)N[C@@H]1C[C@H]1c1ccccc1, CCN(CC)CCCC(C)Nc1c2ccccc2nc2c1ccc1ccccc12 (stereo not given), NC1CCN(Cc2ccc(-c3ccc(-c4nc5ccc(F)cc5[nH]4)s3)cc2)C1 (stereo not given), Fc1cccc(C=NNc2ccnc3cc(Cl)ccc23)c1, Nc1cc(-c2ccc3c(N)nccc3c2)ccc1Cl, O=[N+]([O-])c1ccc(Oc2ccccc2CNCC2CCN(CC3CCCCC3)CC2)cc1, CCN(CCCN1CCCCC1)c1cc(C)nc(Nc2ccc(C)c(C)c2)n1, CC(C)(C)c1ccc(CN2CCC(CNC(=O)c3cc(-c4ccccc4)nc4ccccc34)CC2)cc1, CCCCCCCCNCC(O)c1cc(-c2ccc(Cl)cc2)nc2cc(C)ccc12 (stereo not given)

Each molecule was assayed against Protein kinase 7 (PK7), Plasmodium falciparum 3D7 (PF3D7_0213400) (UniProt Q7YTF7) (assay: inhibition of Plasmodium PK7 catalytic activity – biochemical, TCAMS antimalarial set, Kinase-Glo luminescence (AID 1159587)). Details: recombinant PfPK7, Kinase-Glo ATP depletion luminescence.
Protein kinase 7 (PK7), Plasmodium falciparum 3D7 (PF3D7_0213400), sequence (Q7YTF7 1-343): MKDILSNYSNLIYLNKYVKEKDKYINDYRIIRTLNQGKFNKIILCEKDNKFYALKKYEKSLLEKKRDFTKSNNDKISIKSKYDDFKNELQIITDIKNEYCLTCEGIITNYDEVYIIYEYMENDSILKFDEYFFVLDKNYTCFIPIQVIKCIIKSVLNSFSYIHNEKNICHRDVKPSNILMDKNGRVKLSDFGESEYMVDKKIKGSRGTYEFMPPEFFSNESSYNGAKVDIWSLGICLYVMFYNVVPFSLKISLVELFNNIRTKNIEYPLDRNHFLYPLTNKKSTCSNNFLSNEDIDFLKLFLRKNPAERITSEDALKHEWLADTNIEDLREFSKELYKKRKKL

outcome, inactive:
CCN(CC)CCCNc1ncc2c(-c3ccc(NC(=O)Nc4cc(C(F)(F)F)ccc4F)cc3)nn(C)c2n1, CC(C)Cc1cn(-c2nc(C(=N)N)cs2)c2cc(Cl)ccc12, Oc1ccc2[nH]c(-c3cccs3)nc2c1CN1CCC(N2CCCC2)CC1, COc1ccc(N2CCN(c3nc(N)c4cc(OC)c(OC)cc4n3)CC2C)cc1 (stereo not given), Oc1c(Cl)cc(-c2ccccc2)cc1CNC1CCCCC1, O=C(Nc1ccc(F)cc1)N1CCCN(c2ccnc3cc(Cl)ccc23)CC1, Nc1cccc(CNCc2ccc(-c3cccc(-c4nc5ccccc5[nH]4)c3)cc2)c1, Cc1nc(Nc2ccc(F)cc2)nc(N2CCc3ccccc3C2C)c1CO (stereo not given), CNCCNC(=O)C1Cc2c([nH]c3c(C)cccc23)C(c2ccc(Cl)c(Cl)c2)N1 (stereo not given), CCCc1cc(NCc2ccncc2)nc(Nc2ccc(F)cc2)n1, CCCCCn1c(Sc2ccc(C#N)c([N+](=O)[O-])c2)nnc1-c1cc(OC)cc(OC)c1, COc1cc(OC)c(NC(=O)COc2ccc(C)cc2)cc1Cl, c1ccc(-c2cc(NCCCCCCCCNc3cc(-c4ccccc4)nc4ccccc34)c3ccccc3n2)cc1, Cn1nccc1C(=O)NCCNCc1ccc(-c2cccc(-c3nc4ccc(F)cc4[nH]3)c2)cc1, COc1cc(C=NNc2nc(Nc3ccccc3)nc(Nc3ccccc3)n2)ccc1OCc1ccccc1[N+](=O)[O-], O=C(/C=C/c1ccc(Cl)c(Cl)c1)NCCCCCN1CCC(c2cn[nH]c2-c2ccccc2)CC1, CCOc1cc(C)ccc1C1CCN(CCCCNC(=O)c2ccc(-c3ccc(Cl)cn3)cc2)CC1, NC(=O)c1cccc(C(=O)Nc2ccc(-c3cccc(-c4nc5ccc(C(F)(F)F)cc5[nH]4)c3)cc2)c1, COc1ccccc1CCNC(=O)c1cnc(N2CCN(c3ccncc3)CC2)c(Cl)c1, Cc1ccc(-n2c(Sc3ncnc4sccc34)nnc2N2CCCC2)cc1, Cc1cc(N2CCCCC2)nc2ccc(NC(=O)c3cncc(Br)c3)cc12, Cn1nc(-c2cccc(CNCCc3cccs3)c2)c2cnc(NC3CCCC3)nc21, COc1ccc2nccc([C@@H](O)CN3CCC(NCc4ccc5cccc(O)c5n4)CC3)c2c1, CCCNCc1ccc(-c2ccc(CN(CCOC)C(=O)c3nn(-c4ccccc4)nc3C)cc2)nc1, CC(CN(C)C)C(=O)Nc1cccc(-c2ccc(-c3nc4ccc(C(F)(F)F)cc4[nH]3)cc2)c1 (stereo not given), Cc1ccc(C)c(Sc2ccc(NC(=O)CN3CCN(C(=O)c4ccco4)CC3)cc2)c1, C=CC[C@H](NC(=O)c1ccc(NS(=O)(=O)c2ccc3nc(N)[nH]c(=O)c3c2)cc1)C(=O)OCCCC, O=C(Nc1cccc(CN2CCN(C(=O)c3cccc(Cl)c3)CC2)c1)c1ccco1, CC(=O)N[C@H](C(=O)Nc1ccc(-c2ccc(-c3nc4ccc(C(F)(F)F)cc4[nH]3)cc2)cc1)C(C)C, O=C(Cc1ccc(NC(=O)c2ccc(O)c(-c3ccc(Cl)c(Cl)c3)c2)cc1)NCCN1CCOCC1, O=C(NCCCCN1CCC(c2ccc3c(c2O)CCCC3)CC1)c1ccc(-c2ccc(Cl)cc2)cc1, O=C(Nc1ccc(-c2cccc(-c3nc4ccccc4[nH]3)c2)cc1)N[C@@H]1C[C@H]1c1ccccc1, CCN(CC)CCCC(C)Nc1c2ccccc2nc2c1ccc1ccccc12 (stereo not given), NC1CCN(Cc2ccc(-c3ccc(-c4nc5ccc(F)cc5[nH]4)s3)cc2)C1 (stereo not given), Fc1cccc(C=NNc2ccnc3cc(Cl)ccc23)c1, Nc1cc(-c2ccc3c(N)nccc3c2)ccc1Cl, O=[N+]([O-])c1ccc(Oc2ccccc2CNCC2CCN(CC3CCCCC3)CC2)cc1, CCN(CCCN1CCCCC1)c1cc(C)nc(Nc2ccc(C)c(C)c2)n1, CC(C)(C)c1ccc(CN2CCC(CNC(=O)c3cc(-c4ccccc4)nc4ccccc34)CC2)cc1, CCCCCCCCNCC(O)c1cc(-c2ccc(Cl)cc2)nc2cc(C)ccc12 (stereo not given)
